The text below walks through data of ChEMBL document CHEMBL3988442, “University of Dundee, Small-Polar-MMV Screening Library” (2021).

Hit rate of the full screen: of about 69,000 compounds, about 950 (1.4%) showed an effect of 50% or more. Many of the other results were omitted from the sample, so strong results are more common in it than they were.

The test deals with Mycobacterium tuberculosis. Nature of the test: Cornell M. t heat shock assay. Further: in the data most compounds retested in dose-response had high values. The arrangement: dose or concentration left out as unconfirmed. It counts as functional, organism-based.
As to `Cn1ccnc1-c1ccc(NCC2COc3ccccc3O2)nn1` (centres undefined), the “Percent Effect” value is 32.53%. Next, `CNC(=O)[C@@]12CCO[C@@H]1CCN(S(=O)(=O)c1cccnc1)C2.O=C(O)C(F)(F)F`: 3.091%; `CN(C)C(=O)Cn1c(C2CC2)c(CN2CCC(O)CC2)c2cccnc21.Cl`: -13.49%; `c1ccc2nc(N3CCOC(Cn4cccn4)C3)cnc2c1` (centres undefined): -17.06%. Regarding `CCC(=O)Nc1ccc2c(c1)C1(CCOCC1)CN2CCOC.O=C(O)C(F)(F)F`, the “Percent Effect” value is 46.17%. Regarding `CS(=O)(=O)N1C[C@@H]2CC[C@H](C1)N(Cc1ccsc1)C2`, the “Percent Effect” value is reported as 18.67%.

For the compound `Cc1cccc(CN2CCc3ncnc(C4CC4)c3CC2)n1.O=C(O)C(F)(F)F`, the “Percent Effect” value is -23.65%.

Turning to `CN(Cc1noc(C2CC2)n1)C1CCN(CCc2cccs2)C1` (centres undefined), the “Percent Effect” value is on record as 12.6%. Next, `CCOCc1nn(C)c2c1CN(Cc1cccs1)CC2.O=C(O)C(F)(F)F`: 29.88%; `O=C(O)C(F)(F)F.O=C(O)C(F)(F)F.OCCN1CC2(CCN(CC3CC3)CC2)c2ccccc21`: -22.04%. Next, `Cc1cnn(CC2CCCN2Cc2ncc(-c3ccc(F)cc3)o2)c1` (centres undefined): -10.3%. Next, `Cc1nc(N2CCCC2)ccc1NCc1ccccn1`: 4.716%.

`c1cnn(CCNCc2csc(-c3ccc4c(c3)OCO4)n2)c1`: the “Percent Effect” value worked out at 65.17%.

On to `COCCCNC(=O)Nc1ncc(-c2cccc(OC)c2)n1CCOC`, for which the “Percent Effect” value is recorded as -7.26%.

Regarding `CSc1[nH]nc(NC(=O)c2cccs2)c1C#N`, the “Percent Effect” value is 104.2%.

In the case of `O=C(CC1CC1)N1CC[C@H]2[C@@H]1CCC(=O)N2c1cccnc1.O=C(O)C(F)(F)F`, the “Percent Effect” value came to -6.311%.

Take `O=c1[nH]c(CCN2CCCCC2Cn2cccn2)nc2ccccc12` (centres undefined): the “Percent Effect” value is reported as 29.01%. As for `O=C(O)C(F)(F)F.O=C(c1ccc(F)cc1)N1C[C@@H]2COC[C@]2(COc2cccnc2)C1`, the “Percent Effect” value is listed as 37.91%.

For the compound `CC(Cn1cccn1)NCc1csc(-c2ccsc2)n1` (centres undefined), the “Percent Effect” value stood at 22.32%.

With `Cc1ccc(CNCc2cccc3cccnc23)c(OC2CCOC2)c1` (centres undefined), the “Percent Effect” value amounted to 87.35%. The result for `CCC(CO)N(Cc1ccccn1)C(=O)c1ccc(=O)[nH]c1` (centres undefined) reads 1.592%. The result for `Cc1ccc(CN(CCN(C)C)Cc2ncc[nH]2)s1` reads -11.95%. For `COCCN1CCCC2(CCC(=O)N2Cc2cccnc2)C1.O=C(O)C(F)(F)F` (centres undefined), the “Percent Effect” value is reported as -18.4%. The result for `Cn1cccc1C(=O)N1C[C@H]2CN(Cc3cccs3)C[C@H]2C1.O=C(O)C(F)(F)F` reads -10.6%. The result for `CCN1CC(C)(C)CN(C(=O)CCc2ccccc2)CC1=O` reads 22.76%. The result for `CCN(CC)c1ccc2ccc(C(=O)N3CCCCO3)cn12.O=C(O)C(F)(F)F` reads 56.41%; that for `CNC(=O)c1cccc(CNC(C)c2ccc(F)cc2N(C)C)c1` (centres undefined), 101.5%; that for `Cc1cccnc1N1CC2(CCN(Cc3cccnc3)C2)C1.O=C(O)C(F)(F)F.O=C(O)C(F)(F)F.O=C(O)C(F)(F)F`, -27.63%.

For the compound `O=c1[nH]c(-c2ccccn2)nc2c1CCN(Cc1cccc(O)c1)C2`, the “Percent Effect” value is 53.42%. The result for `Cc1occc1C(=O)NCC(=O)NCCOc1cccc(Cl)c1` reads 34.75%; that for `CNc1ncc(-c2ccc(NC(=O)[C@@H]3CCCCN3)cc2)cn1`, -9.316%. Next, `CN1CCC2(CC1)CC(NC(=O)c1csnn1)c1ccccc1O2.O=C(O)C(F)(F)F` (centres undefined): 76.95%; `Cl.c1cncc(CNc2cncc(C3CCCN3)n2)c1` (centres undefined): -18.35%.

For the compound `O=C(O)C(F)(F)F.O=C(O)C(F)(F)F.O=C(O)C(F)(F)F.c1cncc(CN2CCC3(COCCN(C4CCOCC4)C3)C2)c1` (centres undefined), the “Percent Effect” value was -18.23%. For `CCCNC(=O)NC(=O)CNC(C)(C)c1ccc2c(c1)OCO2`, the “Percent Effect” value was determined as -10.73%. The result for `Cc1cc(C)n(CC2CCCN2CC(=O)Nc2cc(C(C)C)no2)n1` (centres undefined) reads 66.41%; that for `CCc1noc(CS(=O)(=O)CC=C(C)C)n1`, 29.3%; that for `CCNC(=O)CCc1c(C)nc2cc(O)nn2c1C`, 0.7588%. The result for `O=C(Cc1ccccc1)N1C[C@@H]2OCCN(CC3CCCO3)[C@@H]2C1.O=C(O)C(F)(F)F` (some centres undefined) reads -18.47%. The result for `CC(C)c1cc(NC(=O)CN2CCCC2Cn2cccn2)on1` (centres undefined) reads -10.53%; that for `Cc1ccc(C2(CN3CCN(Cc4cn(C)nc4C)CC3)CC2)cc1.Cl`, 5.814%.

For `CNc1nc(C2CCCN2)nc2c1CCN(S(=O)(=O)C1CCCCC1)C2.Cl` (centres undefined), the “Percent Effect” value was 12.62%. On to `CC(C)COC[C@@H]1CC[C@H]2[C@H](CCN2C(=O)c2ccncc2F)O1.O=C(O)C(F)(F)F`, for which the “Percent Effect” value is listed as -34.7%. `COc1ccc(-c2nc(CN3CCc4c(ncn4C)C3)cs2)cc1`: the “Percent Effect” value amounted to 174%.

Consider `CCc1c(C)nc(-n2nc(C3CC3)cc2NC(C)=O)[nH]c1=O`, for which the “Percent Effect” value is -4.817%.

For `COC[C@]12COC[C@H]1CN(Cc1cc(OC)cc(OC)c1)C2.O=C(O)C(F)(F)F`, the “Percent Effect” value was 3.349%. For `COc1ccc(NC(=O)Cn2nc(C)c(C)cc2=O)cc1`, the “Percent Effect” value is on record as 2.037%. The result for `N#Cc1ccc(NCCNc2ccc(C(F)(F)F)cn2)nc1` reads 51.52%.

Take `COCC(=O)N1CC[C@@H]2O[C@@H](C)C[C@H]2C1`: the “Percent Effect” value is reported as -1.773%. As to `Cl.c1ccc(CN2CCNCC(Cc3cnccn3)C2)cc1` (centres undefined), the “Percent Effect” value is -10.09%. On to `Cc1nnc(CSc2n[nH]c(-c3ccccn3)n2)o1`, for which the “Percent Effect” value is 13.15%. Next, `CCn1nc(C)c(CN(CCOC)Cc2ccccn2)c1C`: -2.912%; `COc1ccc(CN(C)C(=O)c2nnc(CN(C)C)o2)cc1`: -15.5%.

For `COc1c(CNCc2ccc(C(=O)N3CCCC3)cc2)c(C)nn1C.Cl`, the “Percent Effect” value is on record as -14.26%. Next, `CN(CCc1ccccn1)Cc1nccn1Cc1ccccc1`: 101.1%; `Cn1cc(C2CC(=O)NC23CCN(C(=O)Cc2ccccn2)CC3)cn1.O=C(O)C(F)(F)F` (centres undefined): -20.75%. The result for `COCc1nc2cc(NCc3ccncc3)ccc2o1` reads 47.84%; that for `CCn1nc(C)c2nc(C(C)C)nc(NCCc3ccc(O)cc3)c21`, -11.29%. `O=C(NCc1ccccn1)c1cnc(C2CCCN2)cn1` (centres undefined): the “Percent Effect” value stood at 52.39%.
